According to PubChem BioAssay:

Test: basal RPMI8226 viability, no added stimulus, profiling panel, cell-based, calcein-AM fluorescence, 48 h, PK04 Diversity Set (AID 1166);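 further: cells grown under basal conditions without added stimulus; test concentration not given here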
Settings: RPMI8226 myeloma viability, higher = more signal

SMILES | z-score
CC(C)(C)N1CC=CC23O[C@@H]4/C=C\CCCOC(=O)C4[C@H]2C(=O)N(CCCCCO)[C@@H]3C1=O (stereo partly specified) | 0.382
CN(C)CCCC[C@@H]1NC(=O)[C@@H]2C[C@H](C(=O)NCCCCCCNC(=O)CS)[C@H](c3ccc(O)cc3)N2C1=O | 0.381
CC1CC/C=C\[C@H]2OC34C=CCN(CCN5CCOCC5)C(=O)[C@H]3N(CCCO)C(=O)[C@@H]4C2C(=O)O1 (stereo partly specified) | 0.42
COc1ccccc1CN1C(=O)c2ccccc2[C@](Cc2ccccc2I)(C(=O)NCC(C)C)[C@@H]1c1ccc(CO)cc1 | -0.458
COCC(=C=CC[C@H](O)c1ccccc1OCCO)C[C@H](O)COCc1ccccc1 | -0.311
O=C(NC1CC1)[C@@H]1c2ccccc2C(=O)N(Cc2ccc(OC(F)(F)F)cc2)[C@H]1c1ccc(CO)cc1 | -0.0348
O=C1C2C=CC(C(O)c3c(F)cccc3Cl)N(Nc3ccc([N+](=O)[O-])cc3)C2C(=O)N1c1ccccc1 (stereo unspecified) | -1.09
C[C@@H]1NC(=O)C([C@@H](C)OCc2ccccc2)NC(=O)[C@@]23C(=O)N[C@@H](Cc4ccccc4)C2[C@H](C)[C@@]2(C)O[C@H]2C3/C=C/C/C=C\CNC1=O (stereo partly specified) | -1.1
CC1CC/C=C\[C@H]2OC34C=CCN(c5ccc(Cl)cc5)C(=O)[C@H]3N(CCCCCCO)C(=O)[C@]4(C)C2C(=O)O1 (stereo partly specified) | -0.368
CC1=C([C@H](O)CCc2ccccc2)[C@H](CO)n2c(=O)n(-c3ccccc3)c(=O)n2C1 | 0.874
CCOC(=O)C[C@H]1[C@H](OC(=O)Cc2ccc3c(c2)OCO3)[C@@H](NC(=O)Cc2ccc(OC)cc2)c2cc(OCCCO)ccc2N1C(=O)Cc1ccc(OC)cc1 | -0.658
